The nature of assay [1]: BET inhibitor-based combinations targeting novel dependencies in MECOM-rearranged (r) AML: SET-2 cell line (AID 2202231). Further: nearly all actives have a fitted effect of over 35% in size.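 On viability: plate controls were DMSO treated cells for no effect and wells without cells for full effect.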 The note with it: SET-2 AML cells viability, CellTiter-Glo luminescence, 48 h; viability: hits give low values, concentration not given here. The method, boiled down:
(§1)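 Each compound was tested at eleven concentrations on cells seeded at 500/well. After two days' incubation, ATP-based luminescence reported viability; responses relative to DMSO and blank wells yielded AUC and cell-line-centred Z-AUC.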
A general note: Cellular ATP, detected with luciferase, serves as a proxy for viable cell number.

Assay [2] is described as follows: BET inhibitor-based combinations targeting novel dependencies in MECOM-rearranged (r) AML: OCI-AML3 cell line (AID 2202232). Further: nearly all actives have a fitted effect of over 35% in size.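 On viability (% of control): series mostly up to about 46 µM; plate controls were DMSO vehicle wells for no effect and wells without cells for full effect.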 The note with it: Potency: OCI-AML3 viability. The method, boiled down:
as §1

Assay [3] can be described thus: BET inhibitor-based combinations targeting novel dependencies in MECOM-rearranged (r) AML: MV-4-11 cell line (AID 2202233). Further: nearly all actives have a fitted effect of over 45% in size.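 On viability, % of control: plate controls were DMSO for no effect and blank wells for full effect.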 The method, boiled down: (§2)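 First, 500 cells per well were seeded; next, drugs were pinned as 11-point doses; then plates sat 48 hr in the incubator; finally CellTiter-Glo was added and luminescence read, with AUC and Z-AUC computed.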
The nature of assay [4]: BET inhibitor-based combinations targeting novel dependencies in MECOM-rearranged (r) AML: HNT-34 cell line (AID 2202234). Further: nearly all actives have a fitted effect of over 35% in size.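 On viability (% of control): plate controls were vehicle wells for no effect and cell-free wells for full effect.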 Put shortly: as §2
The nature of assay [5]: BET inhibitor-based combinations targeting novel dependencies in MECOM-rearranged (r) AML: UCSD-AML1 cell line (AID 2202235). Further: nearly all actives have a fitted effect of over 40% in size.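 On viability (% of control): series mostly up to about 46 µM; plate controls were DMSO vehicle wells for no effect and blank wells for full effect.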 Put shortly:
as §2

Assay [6] is described as follows: BET inhibitor-based combinations targeting novel dependencies in MECOM-rearranged (r) AML: AML-191 cell line (AID 2202236; further: nearly all actives have a fitted effect of over 35% in size;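 on viability (% of control): plate controls were vehicle wells for no effect and wells without cells for full effect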). Put shortly: as §1
Assay [7] is described as follows: BET inhibitor-based combinations targeting novel dependencies in MECOM-rearranged (r) AML: AML-194 cell line (AID 2202237; further: nearly all actives have a fitted effect of over 40% in size;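 on viability (% of control): plate controls were vehicle wells for no effect and wells without cells for full effect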). The method, boiled down: as §1

Records with an inconclusive call do not appear. Values without a mark were called inactive. The source made the active and inactive calls. The call rests on the fitted dose curve; in most records, active means well fitted curve in the direction sought with a large enough effect; inconclusive means small, poorly fitted or top-dose-only effect, or another doubt; inactive means no such curve, though single readings can be large; an effect the other way counts as inactive or inconclusive. Non-standard residues stand in square brackets, D forms with d. Residues, ends and D or L forms follow the SMILES beside them.

The term viability denotes a read-out of living cells in per cent, often relative to untreated cells.
Potency means the concentration at half of the fitted maximal effect.

Regarding `CC(C)(O)[C@H]1CC[C@@](C)([C@H]2[C@@H](O)C[C@@]3(C)[C@@H]4C[C@H](O[C@@H]5O[C@H](CO)[C@@H](O)[C@H](O)[C@H]5O)[C@H]5C(C)(C)[C@@H](O[C@@H]6OC[C@@H](O)[C@H](O)[C@H]6O)CC[C@@]56C[C@@]46CC[C@]23C)O1`, the viability in assay [1] is 118%. The Potency result in assay [2], in assay [3], in assay [4], in assay [5], in assay [6] and in assay [7] was “inactive” throughout.
Consider `C[C@@]12C(=O)OC(=O)[C@]1(C)[C@H]1CC[C@@H]2O1`, for which the Potency in assay [1] is 4170 nM (active); in assay [2], 3720 nM (active); in assay [3], 3320 nM (active); in assay [4], 2950 nM (active); in assay [5], 7420 nM (active); in assay [6], 2950 nM (active). The Potency in assay [7] is 2630 nM (active).
Turning to `C[C@@H]1C(=O)OC2[C@H](O)[C@]34[C@H]5C[C@@H](C(C)(C)C)[C@]36[C@@H](OC(=O)[C@@H]6O)O[C@@]4(C(=O)O5)[C@]21O` (stereo partly specified), the viability in assay [1] is 115%. Also, the Potency result in assay [2], in assay [3], in assay [4], in assay [5], in assay [6] and in assay [7] was “inactive” throughout.
With `C[C@]12CC[C@H](O)CC1=CC[C@@H]1[C@@H]2CC[C@]2(C)C(c3cccnc3)=CC[C@@H]12`, the viability in assay [1] is 107%. The Potency entry in assay [2], in assay [3], in assay [4], in assay [5], in assay [6] and in assay [7] was “inactive” throughout.
`CNCCn1c(=O)c2cc(OC)c(OC)cc2c2cnc3cc4c(cc3c21)OCO4`: the Potency was 24.1 nM (active) in assay [1]; 21.5 nM (active) in assay [2]; 15.2 nM (active) in assay [3]; 12.1 nM (active) in assay [4]; 19.1 nM (active) in assay [5]; 24.1 nM (active) in assay [6]. Besides, the Potency in assay [7] was 24.1 nM (active).
Take `O=C(CCc1ccc(O)cc1)c1c(O)cc(O)cc1O[C@@H]1O[C@H](CO)[C@@H](O)[C@H](O)[C@H]1O`: the viability in assay [1] was 76.1%. Further, the Potency entry in assay [2], in assay [3], in assay [4], in assay [5], in assay [6] and in assay [7] was “inactive” each time.
On to `CC(C)C[C@@H]1NC(=O)[C@@H](C(C)C)NC(=O)[C@@H]2CCCN2C(=O)[C@@H](CC(=O)O)NC(=O)[C@@H](Cc2c[nH]c3ccccc23)NC1=O` (cyclo(L[dW][dD]P[dV])), for which, in assay [1], the viability was 110%. Besides, the Potency entry in assay [2], in assay [3], in assay [4], in assay [5], in assay [6] and in assay [7] was “inactive” in each case.
In the case of `CC(=O)c1cc2c(o1)C(=O)c1ccccc1C2=O`, the Potency in assay [1] is 2630 nM (active); in assay [2], 2630 nM (active); in assay [3], 833 nM (active); in assay [4], 2350 nM (active); in assay [5] it was 2950 nM (active); in assay [6], 2350 nM (active). Also, the Potency in assay [7] was 2350 nM (active).
As for `COC1CCC(N2C(=O)CNc3ncc(-c4ccc(C(C)(C)O)nc4)nc32)CC1` (stereo unspecified), the Potency in assay [1] is 7420 nM (active); in assay [2], 5250 nM (active); in assay [3], 3720 nM (active); in assay [4], 2350 nM (active); in assay [5], 525 nM (active); in assay [6] it was 5900 nM (active). Further, the Potency in assay [7] is 1660 nM (active).
For `CN(C)CCN1C(=O)c2cccc3cc(NC(N)=O)cc(c23)C1=O`, the Potency is 18600 nM (active) in assay [1]; 13200 nM (active) in assay [2]; 2950 nM (active) in assay [3]; 8330 nM (active) in assay [4]; 5900 nM (active) in assay [5]; 9340 nM (active) in assay [6]. Moreover, the Potency in assay [7] is 9340 nM (active).
Take `CN[C@H]1CN(c2ccc3c(=O)c(C(=O)O)cn(-c4nccs4)c3n2)C[C@@H]1OC`: the Potency is 2410 nM (active) in assay [1]; 1080 nM (active) in assay [2]; 270 nM (active) in assay [3]; 679 nM (active) in assay [4]; 855 nM (active) in assay [5]; 1350 nM (active) in assay [6]. The Potency in assay [7] was 1520 nM (active).
`CCCCCN(C)CCC(O)(P(=O)(O)O)P(=O)(O)O`: the viability in assay [1] was 124%. Besides, the viability (% of control) is 118% [at 5.12 µM] in assay [2]; 109% [at 5.12 µM] in assay [4]; 109% [at 5.12 µM] in assay [5]; 111% [at 5.12 µM] in assay [6]; 115% [at 5.12 µM] in assay [7]. For the same compound, the viability, % of control in assay [3] is 131% [at 5.12 µM].
Regarding `COc1cccc2c1C(=O)c1c(O)c3c(c(O)c1C2=O)C[C@@](O)(/C(CO)=N/NC(=O)CCCCCN1C(=O)C=CC1=O)C[C@@H]3O[C@H]1C[C@H](N)[C@H](O)[C@H](C)O1`, the Potency in assay [1] is 2950 nM (active); in assay [2] it was 417 nM (active); in assay [3], 186 nM (active); in assay [4], 934 nM (active); in assay [5], 525 nM (active); in assay [6] it was 1050 nM (active). In addition, in assay [7], the Potency is 934 nM (active).
Take `CS(=O)(=O)Nc1cc2occ(NC=O)c(=O)c2cc1Oc1ccccc1`: in assay [1], the viability was 101%. Further, the Potency entry in assay [2], in assay [3], in assay [4], in assay [5], in assay [6] and in assay [7] was “inactive” each time.
Consider `C=CC(=O)Nc1cccc(Oc2nc(Nc3ccc(N4CCN(C)CC4)cc3)nc3ccsc23)c1`, for which the Potency in assay [1] was 26300 nM (active); in assay [2], 10500 nM (active); in assay [3], 8330 nM (active); in assay [4], 8330 nM (active); in assay [5] it was 9340 nM (active); in assay [6], 23500 nM (active). Further, in assay [7], the Potency was 14800 nM (active).
On to `Cc1[nH]cnc1CN1CCN(C(=O)N[C@@H](CC(C)C)C(=O)O)[C@@H](Cc2ccccc2)C1=O`, for which, in assay [1], the viability was 123%. Further, the Potency in assay [2] was 6610 nM (active). Also, the Potency result in assay [3], in assay [4], in assay [5], in assay [6] and in assay [7] was “inactive” each time.
`Cc1cnc(NC(=O)c2cc(Oc3cnc(C(=O)N(C)C)nc3)c3cc(C)oc3c2)cn1`: the viability in assay [1] is 126%. Further, the Potency result in assay [2], in assay [3], in assay [4], in assay [5], in assay [6] and in assay [7] was “inactive” in each case.
In the case of `CCC(=O)OCC(=O)C1(OC(=O)CC)C(C)CC2C3CCC4=CC(=O)C=CC4(C)C3(F)C(O)CC21C` (stereo unspecified), the viability in assay [1] is 109%. Moreover, the Potency result in assay [2], in assay [3], in assay [4], in assay [5], in assay [6] and in assay [7] was “inactive” throughout.
